This passage reports growth inhibition results from PubChem BioAssay (NCI).

The nature of assay [1]: NCI Yeast Anticancer Drug Screen. Data for the rad50 strain (AID 155).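 Note: 0% = growth of vehicle-only cultures of the same strain.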 As to conditions: S. cerevisiae rad50 strain growth inhibition; at 50.0 µM; stronger effect = higher value. In outline: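 A DNA repair-deficient yeast mutant serves as the test organism; compound-induced growth inhibition is calculated against vehicle-treated cells.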
Assay [2] can be described thus: NCI Yeast Anticancer Drug Screen. Data for the mec2-1 strain (AID 157). As to conditions: S. cerevisiae mec2-1 strain, at 50.0 µM, stronger effect = higher value. In outline: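 Growth inhibition is read against vehicle-treated controls after compound exposure of the mec2-1 yeast strain, which is defective in DNA damage repair or cell cycle control.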
Assay [3] can be described thus: NCI Yeast Anticancer Drug Screen. Data for the sgs1 mgt1 strain (AID 161).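 Note: 0% = growth of cultures given vehicle only.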 The settings on record: S. cerevisiae sgs1 mgt1 strain, at 50.0 µM, stronger effect = higher value. In outline: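 Growth of a repair-deficient yeast mutant was monitored after compound treatment and expressed as inhibition relative to vehicle-treated cultures.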
Assay [4] can be described thus: NCI Yeast Anticancer Drug Screen. Data for the cln2 rad14 strain (AID 165).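 Note: 0% = growth equal to vehicle treated cultures.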 The settings on record: S. cerevisiae cln2 rad14 strain, at 50.0 µM, stronger effect = higher value. In outline:
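Growth inhibition, relative to vehicle-treated controls, is the read-out. The test organism is a yeast strain with defined genetic alterations, cln2 rad14.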

The nature of assay [5]: NCI Yeast Anticancer Drug Screen. Data for the bub3 strain (AID 167). As to conditions: S. cerevisiae bub3 mutant strain, at 50.0 µM, stronger effect = higher value. In outline:
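Inhibition values come from growth of compound-treated mutant yeast normalised to vehicle-treated controls.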

A short description of assay [6]: NCI Yeast Anticancer Drug Screen. Data for the mlh1 rad18 strain (AID 175). As to conditions: S. cerevisiae mlh1 rad18 strain growth inhibition; at 50.0 µM; stronger effect = higher value. The essentials: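 Cells of a genetically altered yeast strain, deficient in DNA damage repair, were treated with compound. Their growth was then compared with that of vehicle-treated cultures to give inhibition.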

SMILES strings stand for the structures. Values joined by “and” are separate entries in the source; they are usually repeats but may differ in a detail not shown here. Equal entries are not always repeated. The panel holds about 79,000 compounds, 15% with a hit somewhere; the sample as a whole holds those more often. More than one record can exist for a structure, and the calls need not agree. Active and inactive are the calls of the source. Cut-off read from the data, not from the text of the source: active = growth inhibition above about 70%; inactive = the rest.

Turning to `CCOC1(C)OC2OC(COC(c3ccccc3)(c3ccccc3)c3ccccc3)C(O)C(O)C2O1` (centres undefined), the growth inhibition in assay [1] was 63% (inactive) and 48.6% (inactive); in assay [2] it was 28.9% (inactive) and 6.85% (inactive); in assay [3], 95.2% (active) and 54.7% (inactive); in assay [4], 24.9% (inactive) and 28.4% (inactive); in assay [5] it was 76.2% (active) and 27.6% (inactive); in assay [6], 50.9% (inactive) and 50% (inactive).
On to `O=C1CCSSCCC(=O)NCCN1`, for which the growth inhibition is 7.95% (inactive) and -6.4% (inactive) in assay [1]; 8.6% (inactive) and -3.25% (inactive) in assay [2]; -5.75% (inactive) and 5.55% (inactive) in assay [3]; -2.5% (inactive) and 14.3% (inactive) in assay [4]; 6.65% (inactive) and 29% (inactive) in assay [5]; 16.2% (inactive) and 0.4% (inactive) in assay [6].
`O=C(O)CCCCC(=O)O`: the growth inhibition in assay [1] is 2.1% (inactive) and -5.2% (inactive); in assay [2], -6.65% (inactive) and -1.2% (inactive); in assay [3], -3.8% (inactive) and -32.5% (inactive); in assay [4], -30.3% (inactive) and 8% (inactive); in assay [5] it was -18.1% (inactive) and -22.1% (inactive); in assay [6], -5.6% (inactive) and 6.85% (inactive).
With `Oc1ccc(-c2ccc(O)cc2)cc1`, the growth inhibition in assay [1] is 36.2% (inactive) and -18.6% (inactive); in assay [2], 2.45% (inactive) and -3.75% (inactive); in assay [3], 7.4% (inactive) and -17.4% (inactive); in assay [4] it was 19.9% (inactive) and -27.9% (inactive); in assay [5], 11.9% (inactive) and 12.9% (inactive); in assay [6], 13.8% (inactive) and 19.3% (inactive).
As to `O=C1NC(=O)C(CO)(c2ccccc2)N1` (centres undefined), the growth inhibition in assay [1] was 14.2% (inactive) and 7.65% (inactive); in assay [2], 2% (inactive) and -11.6% (inactive); in assay [3] it was 6% (inactive) and -1.85% (inactive); in assay [4], -18.6% (inactive) and 46.5% (inactive); in assay [5] it was 0.95% (inactive) and 10.4% (inactive); in assay [6] it was 7.2% (inactive) and 21.4% (inactive).
As to `Nc1ccc(S(=O)(=O)Nc2cnc3ccccc3n2)cc1`, the growth inhibition in assay [1] is -11.1% (inactive) and -2.05% (inactive); in assay [2] it was -1.95% (inactive) and -1.25% (inactive); in assay [3], 2.25% (inactive) and -5.9% (inactive); in assay [4], -20.2% (inactive) and -30.1% (inactive); in assay [5], -11.2% (inactive) and -10.6% (inactive); in assay [6], -4.45% (inactive) and -6.45% (inactive).
Regarding `O=[N+]([O-])c1ccc(S(=O)(=O)Cl)cc1`, the growth inhibition in assay [1] was 53.2% (inactive) and 20.5% (inactive); in assay [2] it was -3.75% (inactive) and 6.75% (inactive); in assay [3], 30.9% (inactive) and 44.5% (inactive); in assay [4] it was 35.8% (inactive) and 23.1% (inactive); in assay [5] it was 28.1% (inactive) and 6.15% (inactive); in assay [6] it was 52% (inactive) and 52.5% (inactive).
Take `NC(Cn1ccc(=O)c(O)c1)C(=O)O` (centres undefined): the growth inhibition in assay [1] was 9.8% (inactive) and -0.85% (inactive); in assay [2], 18.6% (inactive) and 5.7% (inactive); in assay [3] it was 7.35% (inactive) and 21.9% (inactive); in assay [4] it was 13.2% (inactive) and 6.8% (inactive); in assay [5] it was 10.7% (inactive) and 11.4% (inactive); in assay [6] it was -90.2% (inactive) and 4.3% (inactive).
As to `NC1CCC(N)CC1` (centres undefined), the growth inhibition in assay [1] was 7.75% (inactive) and 9.05% (inactive); in assay [2], 10% (inactive) and -5.85% (inactive); in assay [3], 0.2% (inactive) and 0.75% (inactive); in assay [4], -11.8% (inactive) and -16.1% (inactive); in assay [5], 8.65% (inactive) and 10.4% (inactive); in assay [6], -6.35% (inactive) and 1.4% (inactive).
As to `NC(=O)CC(N)C(=O)O` (centres undefined), the growth inhibition in assay [1] is -4.4% (inactive) and -5.3% (inactive); in assay [2], -30.1% (inactive) and -1.65% (inactive); in assay [3] it was -10.8% (inactive) and -4.4% (inactive); in assay [4], -1% (inactive) and 11.7% (inactive); in assay [5], 1.5% (inactive) and -13.7% (inactive); in assay [6], 0.7% (inactive) and 2.65% (inactive).
On to `Cc1ccc(S(=O)(=O)NC(C(=O)O)C(C)C)cc1` (centres undefined), for which the growth inhibition in assay [1] was 11.5% (inactive) and -39.5% (inactive); in assay [2], 3.75% (inactive) and -12.9% (inactive); in assay [3], -8.8% (inactive) and -51.1% (inactive); in assay [4], -1.2% (inactive) and -20.2% (inactive); in assay [5], 35% (inactive) and -16.2% (inactive); in assay [6], 0.45% (inactive) and -18.9% (inactive).
Turning to `Nc1ncnc2c1nc(N1CCCCC1)n2C1OC(CO)C(O)C1O` (centres undefined), the growth inhibition in assay [1] is 27.9% (inactive) and -5.55% (inactive); in assay [2], 12.2% (inactive) and -0.15% (inactive); in assay [3], 9.9% (inactive); in assay [4], -38% (inactive) and -43.2% (inactive); in assay [5] it was 3.5% (inactive) and -5.1% (inactive); in assay [6], 2.6% (inactive) and -7.85% (inactive).
On to `CN(C)CC1COC2Cc3ccccc3C1O2` (centres undefined), for which the growth inhibition in assay [1] is -43.2% (inactive) and -0.75% (inactive); in assay [2], -22.1% (inactive) and -20.2% (inactive); in assay [3], -17.2% (inactive) and -1.65% (inactive); in assay [4], -46.1% (inactive) and 20.9% (inactive); in assay [5] it was -19.1% (inactive) and 21.5% (inactive); in assay [6], -29.3% (inactive) and 1.95% (inactive).
Take `O=C(NC(=O)c1ccccc1)NC(=O)c1ccccc1`: the growth inhibition is -2.6% (inactive) and -1.25% (inactive) in assay [1]; -10% (inactive) and -14.1% (inactive) in assay [2]; -3.35% (inactive) and 1.1% (inactive) in assay [3]; 7.8% (inactive) and -17.6% (inactive) in assay [4]; 8.35% (inactive) and -6.25% (inactive) in assay [5]; -3.65% (inactive) and -45.1% (inactive) in assay [6].
